Assay results taken from PubChem BioAssay AID1159580 (chemical genetic matrix, 2015).
Values joined by “and” are separate entries in the source; they are usually repeats but may differ in a detail not shown here. Equal entries are not always repeated. Among all 5,500 compounds or so, about 2,000 (36%) were called active. About 18% were inconclusive and are not listed. No stated cut-off is given here; in the data, active means normalized growth mostly below about 0.91 (no sharp cut-off); inconclusive means no clear call, values can overlap the other calls; inactive means mostly above about 0.92. The list shows a part of the results.

Experiment: chemical genetic growth profiling, strain panel (AID 1159580);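 further: tested at 20 µM; growth read once vehicle control cultures reached saturation at 30 °C; 1 = growth at the plate median or of vehicle wells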
Conditions: S. cerevisiae deletion strains, growth OD

Measured: normalized growth

CCNc1nc(Cl)nc(NC(C)C)n1
inactive: locus YAL013W, strain DEP1, stronger effect = lower value 1.01 | locus YAL021C, strain ccr4, stronger effect = lower value 0.995 | locus YAL026C, strain drs2, stronger effect = lower value 1.01 | locus YAL030W, strain snc1, stronger effect = lower value 0.999 | locus YBL061C, strain skt5, stronger effect = lower value 1.01 | locus YBR009C, strain hhf1, stronger effect = lower value 0.99 | locus YBR021W, strain FUR4, stronger effect = lower value 1.02 | locus YBR023C, strain chs3, stronger effect = lower value 0.998 | locus YBR171W, strain sec66, stronger effect = lower value 0.995 | locus YBR229C, strain ROT2, stronger effect = lower value 1.01 | locus YBR231C, strain swc5, stronger effect = lower value 1.01 | locus YBR279W, strain paf1, stronger effect = lower value 0.998 | locus YCL011C, strain gbp2, stronger effect = lower value 0.993 | locus YCL016C, strain dcc1, stronger effect = lower value 0.995 | locus YCL029C, strain bik1, stronger effect = lower value 1.02 | locus YCL061C, strain MRC1, stronger effect = lower value 0.99 | locus YCL069W, strain vba3, stronger effect = lower value 0.997 | locus YCR088W, strain abp1, stronger effect = lower value 1 | locus YDL005C, strain med2, stronger effect = lower value 0.999 | locus YDL035C, strain GPR1, stronger effect = lower value 1.01 | locus YDL040C, strain nat1, stronger effect = lower value 1 | locus YDL074C, strain BRE1, stronger effect = lower value 1.01 | locus YDL101C, strain DUN1, stronger effect = lower value 1.03 | locus YDL134C, strain PPH21, stronger effect = lower value 1.02 | locus YDL185W, strain tfp1, stronger effect = lower value 1.02 | locus YDL192W, strain arf1, stronger effect = lower value 1.02 | locus YDR001C, strain nth1, stronger effect = lower value 0.992 | locus YDR069C, strain doa4, stronger effect = lower value 1.01 | locus YDR101C, strain arx1, stronger effect = lower value 1.02 | locus YDR137W, strain rgp1, stronger effect = lower value 0.999 | locus YDR150W, strain NUM1, stronger effect = lower value 1.02 | locus YDR159W, strain sac3, stronger effect = lower value 1.01 | locus YDR162C, strain NBP2, stronger effect = lower value 1.04 | locus YDR195W, strain ref2 0.987 | locus YDR297W, strain sur2, stronger effect = lower value 1 | locus YDR318W, strain mcm21, stronger effect = lower value 1.03 | locus YDR334W, strain swr1, stronger effect = lower value 0.999 | locus YDR335W, strain msn5, stronger effect = lower value 1.01 | locus YDR388W, stronger effect = lower value 1.01 | locus YDR392W, strain spt3, stronger effect = lower value 1.01 | locus YDR502C, strain sam2, stronger effect = lower value 1.02 | locus YEL003W, strain gim4, stronger effect = lower value 0.994 | locus YEL037C, strain rad23, stronger effect = lower value 1.01 | locus YEL061C, strain CIN8 (second series), stronger effect = lower value 1.01 | locus YEL061C, strain CIN8, stronger effect = lower value 1.01 | locus YER015W, strain faa2, stronger effect = lower value 1 | locus YER016W, strain bim1, stronger effect = lower value 0.997 | locus YER110C, stronger effect = lower value 1.02 | locus YER111C, strain swi4, stronger effect = lower value 1 | locus YER155C, strain BEM2 (second series), stronger effect = lower value 0.993 | locus YER155C, strain BEM2, stronger effect = lower value 1 | locus YER167W, strain BCK2, stronger effect = lower value 1.02 | locus YFR010W, strain ubp6, stronger effect = lower value 1.01 | locus YGL078C, strain dbp3, stronger effect = lower value 1.02 | locus YGL086W, strain mad1, stronger effect = lower value 1.01 | locus YGL167C, strain pmr1, stronger effect = lower value 0.994 | locus YGL173C, strain kem1, stronger effect = lower value 1.01 | locus YGL227W, strain vid30, stronger effect = lower value 0.999 | locus YGL240W, strain doc1, stronger effect = lower value 0.98 | locus YGL248W, strain PDE1, stronger effect = lower value 1.01 | locus YGL253W, strain hxk2, stronger effect = lower value 1 | locus YGR078C, strain PAC10, stronger effect = lower value 1.02 | locus YGR135W, strain pre9, stronger effect = lower value 1.01 | locus YGR229C, strain SMI1, stronger effect = lower value 1.02 | locus YGR252W, strain gcn5, stronger effect = lower value 1 | locus YHR013C, strain ard1, stronger effect = lower value 1.01 | locus YHR027C, strain rpn1, stronger effect = lower value 1 | locus YHR030C, strain SLT2, stronger effect = lower value 1.03 and 0.992 | locus YHR079C, strain IRE1 (second series), stronger effect = lower value 1.02 | locus YHR079C, strain IRE1, stronger effect = lower value 0.99 | locus YHR094C, strain hxt1, stronger effect = lower value 1.02 | locus YHR129C, strain ARP1, stronger effect = lower value 1.01 | locus YHR142W, strain chs7, stronger effect = lower value 0.972 | locus YHR200W, strain rpn10, stronger effect = lower value 1.02 | locus YIL066C, strain RNR3, stronger effect = lower value 0.944 | locus YIL073C, strain SPO22, stronger effect = lower value 1.04 | locus YIL125W, strain kgd1, stronger effect = lower value 1.02 | locus YIR030C, strain dcg1, stronger effect = lower value 1.03 | locus YJL092W, strain hpr5, stronger effect = lower value 0.998 | locus YJL095W, strain BCK1 (second series), stronger effect = lower value 1 | locus YJL095W, strain BCK1, stronger effect = lower value 1 and 0.985 | locus YJL115W, strain asf1, stronger effect = lower value 1.01 | locus YJL129C, strain trk1, stronger effect = lower value 0.982 | locus YJL134W, strain LCB3, stronger effect = lower value 1.03 | locus YJL154C, strain vps35, stronger effect = lower value 0.996 | locus YJL164C, strain tpk1, stronger effect = lower value 0.998 | locus YJL166W, strain qcr8, stronger effect = lower value 0.993 | locus YJL168C, strain set2, stronger effect = lower value 1.02 | locus YJL187C, strain SWE1 (second series), stronger effect = lower value 1.02 | locus YJR043C, strain POL32, stronger effect = lower value 1.02 | locus YJR066W, strain TOR1, stronger effect = lower value 0.959
